# Measured values as given in the supplement of paper PMC7156485.
# System: TDF
# Test: H1.0 immunofluorescence intensity relative to DMSO (% of DMSO); higher = stronger H1.0 induction, active = 120 or more
# Conditions: concentration: 10 µM; 24 h
# How it was run: (§1)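 H1.0 nuclear intensity or cell number is stated as percent of the plate control, based on the median of replicates, and HCC1569 values were smoothed for positional effects. These came from HCC1569 and TDF cells treated with compounds at 10 µM for 24 h at 37 °C in triplicate, then fixed in 3.7% formaldehyde and stained with a rabbit anti-H1.0 antibody, an AlexaFluor 647 secondary and DAPI.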
# 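Further: TDF is a line of transformed human dermal fibroblasts of mesenchymal origin.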
row,SMILES,H1.0 immunofluorescence intensity
1,"NC(Cn1oc(=O)[nH]c1=O)C(=O)O (single isomer, unassigned; (+)) [(+)-Quisqualic acid]",93.9 (inactive)
2,"COc1ccc2[nH]c3c(c2c1)CCNC3 [6-Methoxy-1,2,3,4-tetrahydro-9H-pyrido[3,4b] indole]",108 (inactive)
3,O=c1c2ccccc2[se]n1-c1ccccc1 [Ebselen],102 (inactive)
4,CC(C)C1CNC(C(=O)O)C1CC(=O)O (configuration not stated) [Dihydrokainic acid],89.2 (inactive)
5,CN1CCC(c2c[nH]c3ccc(O)cc23)CC1.O=C(O)C=CC(=O)O,93.8 (inactive)
6,NC(=O)COc1c(F)cc(SCCNS(=O)(=O)c2ccccc2)cc1F,93.5 (inactive)
7,CC1CC=CC2C3OC3(C)C(C)C3C(Cc4ccccc4)NC(=O)C23OC(=O)OC=CC(C)(O)C1=O (configuration not stated) [Cytochalasin E],226 (active)
8,C=C(C)C1Cc2c(ccc3c2OC2COc4cc(OC)c(OC)cc4C2C3=O)O1 (configuration not stated) [Rotenone],147 (active)

# System: HCC1569
# Test: H1.0 immunofluorescence intensity relative to DMSO (% of DMSO); higher = stronger H1.0 induction, active = 140 or more
# Conditions: concentration: 10 µM; 24 h
# How it was run: as §1
row,SMILES,H1.0 immunofluorescence intensity
1,Cl.NNC(N)=O [Semicarbazide hydrochloride],108 (inactive)
2,Cc1ccc2c(c1)C1(CCN(CCc3nc(-c4ccccc4)oc3C)CC1)OC(=O)N2,123 (inactive)
3,CN1CC(C(=O)NC2(C)OC3(O)C4CCCN4C(=O)C(Cc4ccccc4)N3C2=O)CC2c3cccc4[nH]cc(c34)CC21.CS(=O)(=O)O (configuration not stated) [Dihydroergotamine methanesulfonate],95.5 (inactive)
4,CCC1(c2ccc(N)cc2)CCC(=O)NC1=O (racemic) [DL-Aminoglutethimide],109 (inactive)
5,Cn1ncnc1COc1nn2c(-c3c(F)cccc3F)nnc2cc1C1CCC1,99.6 (inactive)
6,CC1=NN=C(c2ccc(N)cc2)c2cc3c(cc2C1)OCO3.Cl,104 (inactive)
7,Cl.Oc1ccc2c3c1OC1C(O)CCC4(O)C(C2)N(CC2CCC2)CCC314 (configuration not stated) [Nalbuphine hydrochloride],88.2 (inactive)
8,CC(N)Cc1c[nH]c2ccc(O)cc12.O=C(O)C=CC(=O)O (stereo not drawn) [alpha-Methyl-5-hydroxytryptamine maleate],87.9 (inactive)
9,CC(C(O)CCC(C)(C)O)C1CCC2(O)C3=CC(=O)C4CC(O)C(O)CC4(C)C3CCC12C (configuration not stated) [Ecdysone],88.8 (inactive)
10,O.O=P1(N(CCCl)CCCl)NCCCO1 (configuration not stated) [Cyclophosphamide monohydrate],103 (inactive)
11,CC12Cc3cn[nH]c3CC1CCC1C2CCC2(C)C1CCC2(C)O (configuration not stated) [Stanozolol],87.3 (inactive)
12,Fc1cc(F)c2c(c1)C1C=CCC1C(c1cccnc1)N2 (configuration not stated),169 (active)
13,CCN1CC2(C)CCC(O)C34C5CC6C(OC)CC(O)(C(CC23)C14)C5C6O (configuration not stated) [Karakoline],99.8 (inactive)
14,Cl.O=C1CC2OCC=C3CN4CCC56c7ccccc7N1C5C2C3CC46 (configuration not stated),94.2 (inactive)
15,CCOP(=O)(OCC)C(C)NC(=O)N(CCCl)N=O (configuration not stated),90.6 (inactive)
16,C=CCN1CCC23c4c5ccc(O)c4OC2C(=O)CCC3(O)C1C5.Cl (configuration not stated) [Naloxone hydrochloride],90.6 (inactive)
17,O=S1(=O)N(CCN2CC=C(c3c[nH]c4cc(F)ccc34)CC2)c2cccc3c2N1CCC3,102 (inactive)
18,CC(=O)c1c(O)c(C)c(O)c(Cc2c(O)c3c(c(C(=O)C=Cc4ccccc4)c2O)OC(C)(C)C=C3)c1O [Rottlerin],104 (inactive)
19,"CC(O)C(C)OC(=O)C1CC2c3cccc4c3c(cn4C(C)C)CC2N(C)C1.O=C(O)C=CC(=O)O (configuration not stated) [LY-53,857 maleate]",90.5 (inactive)
20,CC(C)(C)NCC(O)c1cc(Cl)c(N)c(Cl)c1 (configuration not stated) [Clenbuterol],118 (inactive)

row,SMILES,H1.0 immunofluorescence intensity
1,O=C(O)C1C2CCC(O2)C1C(=O)O (configuration not stated) [Endothall],129 (inactive)
2,CC1CC2CCC(O2)C(C)C(=O)OC(C)CC2CCC(O2)C(C)C(=O)OC(C)CC2CCC(O2)C(C)C(=O)OC(C)CC2CCC(O2)C(C)C(=O)O1 (configuration not stated) [Nonactin],148 (active)
3,Cl.Cl.Clc1cccc(N2CCNCC2)c1 [1-(3-Chlorophenyl)piperazine dihydrochloride],100 (inactive)
4,COCC1OC(=O)c2coc3c2C1(C)C1=C(C3=O)C2CCC(=O)C2(C)CC1OC(C)=O (configuration not stated) [Wortmannin from Penicillium funiculosum],153 (active)
5,NC1(C(=O)O)CCC(C(=O)O)C1 (mixture of isomers),95.1 (inactive)
6,O=[N+]([O-])C=Cc1ccc2c(c1)OCO2 [Syk Inhibitor III],99.6 (inactive)
7,Cl.c1ccc2c(N3CCNCC3)cccc2c1 [1-(1-Naphthyl)piperazine hydrochloride],106 (inactive)
8,CC1OC(OC2CC(O)C3(CO)C4C(O)CC5(C)C(C6=CC(=O)OC6)CCC5(O)C4CCC3(O)C2)C(O)C(O)C1O (configuration not stated) [Ouabain],126 (inactive)
9,COc1cc2c(cc1OC)[C@H]1CC(=O)[C@H](CC(C)C)CN1CC2,96.4 (inactive)
10,Cl.FC(F)(F)c1cccc(C2=CCN(CCc3ccc4ccccc4c3)CC2)c1,100 (inactive)
11,Cl.Cl.Cn1cnc(CCN)c1 [1-Methylhistamine dihydrochloride],95.3 (inactive)
12,"NC(Cn1oc(=O)[nH]c1=O)C(=O)O (single isomer, unassigned; (+)) [(+)-Quisqualic acid]",103 (inactive)
13,"COc1ccc2[nH]c3c(c2c1)CCNC3 [6-Methoxy-1,2,3,4-tetrahydro-9H-pyrido[3,4b] indole]",108 (inactive)
14,O=c1c2ccccc2[se]n1-c1ccccc1 [Ebselen],114 (inactive)
15,CC(C)C1CNC(C(=O)O)C1CC(=O)O (configuration not stated) [Dihydrokainic acid],88.7 (inactive)
16,CN1CCC(c2c[nH]c3ccc(O)cc23)CC1.O=C(O)C=CC(=O)O,82.3 (inactive)
17,NC(=O)COc1c(F)cc(SCCNS(=O)(=O)c2ccccc2)cc1F,106 (inactive)
18,CC1CC=CC2C3OC3(C)C(C)C3C(Cc4ccccc4)NC(=O)C23OC(=O)OC=CC(C)(O)C1=O (configuration not stated) [Cytochalasin E],247 (active)
19,C=C(C)C1Cc2c(ccc3c2OC2COc4cc(OC)c(OC)cc4C2C3=O)O1 (configuration not stated) [Rotenone],178 (active)
